From PubChem BioAssay (NCATS) come the findings set out here.

Results filed as inconclusive are left out. The source made the active and inactive calls. Unless noted, calls come from the whole dose curve; as a rule, active = well fitted curve in either direction with a large enough effect (not every such curve was filed as active); inconclusive = small, poorly fitted or top-dose-only effect, or another doubt; inactive = flat fitted curve, though single readings scatter. Bounds are passed on as bounds.

In test [1] the target is Lysosomal acid glucosylceramidase (Homo sapiens) (UniProt P04062). As to the kind of experiment: Glucocerebrosidase-p2 (AID 348; in the data active = potency below about 10 µM; note: potency is the fitted concentration of half-maximal effect). The conditions noted are these: purified GBA, blue fluorogenic substrate, 40 min. A digest of the protocol:
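Normal human glucocerebrosidase (0.2 nM) with blue fluorogenic substrate (80 uM final) in citrate/phosphate pH 5.9 with 10mM sodium taurocholate, 0.01% tween-20; 40 min RT, NaOH/glycine stop; fluorescence Ex 365/Em 440; AC50 from a titration from 0.6 nM upwards.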

A short description of test [2]: AP1 Signaling Pathway (AID 357). Note: % is set by controls: 0 for no effect and ±100 for the full control effect. The settings on record: ME-180 AP-1-bla reporter, EGF-induced, beta-lactamase ratio, 5 h; at 7.69 µM (top of the series) unless noted. A digest of the protocol:
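AP-1-bla ME-180 cells with beta-lactamase reporter under AP-1 response element, stimulated with EC50 EGF; compounds titrated, 5 hours at 37 degrees Celsius. CCF4 read at 460/530 nm ratio; positive and negative modulators judged by AC50.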

For test [3], the target named is Cytochrome P450 1A2 (Homo sapiens) (UniProt P05177). As to the kind of experiment: p450-cyp1a2 (AID 410; calls by dose curve;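 note: -100% = full effect of reference inhibitor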). The settings on record: recombinant CYP1A2, luciferin-ME demethylation, luminescence; series mostly up to 57 µM. In a few lines:
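Luminescent demethylation readout: Luciferin-ME (100uM, equal to Km) turned over by 20nM CYP1A2 for 60 min at room temperature after NADPH regeneration addition, following 10 min compound preincubation. Normalization used 57 uM furafylline as full inhibition.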

Test [4] in a line: Stat Signaling Pathway (AID 446).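 Note: ME-180 cervical cancer cells given 40 pM IL-6 alongside compound; SIE-controlled beta-lactamase reporter measured as 460/530 nm FRET emission ratio; % is set by controls: 0 for no effect and ±100 for the full control effect.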 The settings on record: ME-180 SIE beta-lactamase reporter, IL-6 stimulated, 5 h; at 7.69 µM (top of the series) unless noted. In a few lines:
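Compound effects on IL-6-induced STAT reporter activity were measured in ME-180 cells. After overnight culture, cells were co-treated with 40 pM IL-6 for 5 hrs before beta-lactamase substrate loading at room temperature.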

The target in test [5] is Glucocorticoid receptor (Homo sapiens) (UniProt P04150). Description: GR-EFC Redistribution (AID 451; calls by dose curve; note: potency is the fitted concentration of half-maximal effect). The conditions noted are these: CHO-K1 GR-EFC translocation, beta-gal luminescence, 2 h. A digest of the protocol: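 CHO-K1 cells expressing nuclear EA and GR-ED fragments of b-gal; compounds titrated up to 46 uM final, 2 h at 37 C. GR nuclear translocation read as complemented b-gal luminescence after 1 h RT detection.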
Glucocorticoid receptor (Homo sapiens), sequence (P04150 whole entry, looked up, the tested form may be a part): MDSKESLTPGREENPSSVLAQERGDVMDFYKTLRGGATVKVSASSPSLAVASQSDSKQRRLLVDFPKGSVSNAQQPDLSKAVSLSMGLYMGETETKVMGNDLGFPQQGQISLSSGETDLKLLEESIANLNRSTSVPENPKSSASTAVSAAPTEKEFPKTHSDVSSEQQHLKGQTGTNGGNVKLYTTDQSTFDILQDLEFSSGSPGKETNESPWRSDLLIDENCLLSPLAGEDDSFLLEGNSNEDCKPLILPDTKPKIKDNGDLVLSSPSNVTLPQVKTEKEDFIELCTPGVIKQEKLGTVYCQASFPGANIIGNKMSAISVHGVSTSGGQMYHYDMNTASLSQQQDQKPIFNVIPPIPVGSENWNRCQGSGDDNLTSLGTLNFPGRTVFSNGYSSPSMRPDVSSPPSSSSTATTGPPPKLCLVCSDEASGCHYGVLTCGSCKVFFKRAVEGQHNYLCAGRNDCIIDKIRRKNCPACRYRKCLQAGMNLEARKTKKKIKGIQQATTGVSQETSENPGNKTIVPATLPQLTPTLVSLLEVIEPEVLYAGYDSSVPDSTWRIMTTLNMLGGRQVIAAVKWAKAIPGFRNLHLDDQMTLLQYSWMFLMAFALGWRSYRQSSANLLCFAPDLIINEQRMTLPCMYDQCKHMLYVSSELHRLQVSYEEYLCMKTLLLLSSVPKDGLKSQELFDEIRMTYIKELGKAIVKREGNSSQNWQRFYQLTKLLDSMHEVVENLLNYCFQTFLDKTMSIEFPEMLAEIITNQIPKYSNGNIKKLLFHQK

Test [6] deals with Mitogen-activated protein kinase 10 (Mus musculus) (UniProt Q61831). As to the kind of experiment: JNK3 AlphaScreen Assay (AID 530).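 Note: kinase came from lysate of stimulated human HepG2 cells; signal reports phosphorylation of biotinylated GST-cJun 1-79 at Ser73 with 10 µM ATP; % is set by controls: 0 for no effect and ±100 for the full control effect.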 The settings on record: JNK3 lysate, c-Jun phosphorylation; series mostly up to 57.1 µM. A digest of the protocol:
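Activity was read by AlphaScreen after JNK3-containing HepG2 lysate (cytokine pre-activated) phosphorylated biotinylated GST-cJun with 10 uM ATP at room temperature. Phospho-Ser73 cJun antibody with Protein-A acceptor beads provided detection.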
(In Alpha technology, singlet oxygen from a donor bead excites a nearby acceptor bead.)

In test [7] the target is 3',5'-cyclic-AMP phosphodiesterase 4B (Homo sapiens) (UniProt Q07343). As to the kind of experiment: qHTS Assay for Inhibitors of PDE-IV (AID 607; active = well fitted activation curve with a large enough effect in the main read-out, with a control signal flat, not every such curve was filed as active; note: % of control where 0% means no effect). The conditions noted are these: HEK293 ACTOne CNG channel cells, membrane potential fluorescence; series mostly up to 22.9 µM. A digest of the protocol: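 ACTOne HEK293 cells carry a modified cAMP-gated CNG channel and express endogenous PDE4; plated 1000 cells/well, compounds up to 22.9 uM final. Membrane-potential dye fluorescence (ex 535/em 590) was read; parental cells received 10 uM forskolin + 100 uM RO 20-1724.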
3',5'-cyclic-AMP phosphodiesterase 4B (Homo sapiens), sequence (Q07343 whole entry, looked up): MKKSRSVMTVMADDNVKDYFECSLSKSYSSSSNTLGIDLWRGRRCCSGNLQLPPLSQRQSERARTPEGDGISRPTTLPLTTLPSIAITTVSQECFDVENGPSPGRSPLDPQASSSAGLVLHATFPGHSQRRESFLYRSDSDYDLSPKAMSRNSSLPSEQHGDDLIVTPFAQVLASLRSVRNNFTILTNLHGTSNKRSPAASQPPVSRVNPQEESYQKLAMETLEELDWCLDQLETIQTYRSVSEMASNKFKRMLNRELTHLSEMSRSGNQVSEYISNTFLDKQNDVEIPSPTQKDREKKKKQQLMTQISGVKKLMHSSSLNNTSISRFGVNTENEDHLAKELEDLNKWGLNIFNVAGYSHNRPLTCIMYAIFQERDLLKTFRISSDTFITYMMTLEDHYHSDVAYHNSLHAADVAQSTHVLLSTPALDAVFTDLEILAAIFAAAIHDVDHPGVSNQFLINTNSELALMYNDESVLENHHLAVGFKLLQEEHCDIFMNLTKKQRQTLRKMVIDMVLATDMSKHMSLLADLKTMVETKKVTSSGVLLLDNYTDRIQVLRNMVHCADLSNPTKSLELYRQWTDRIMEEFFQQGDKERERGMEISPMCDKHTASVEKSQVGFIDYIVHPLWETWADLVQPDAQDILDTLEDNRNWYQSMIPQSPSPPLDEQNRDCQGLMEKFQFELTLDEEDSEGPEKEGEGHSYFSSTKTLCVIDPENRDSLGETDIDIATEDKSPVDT

Test [8] deals with Cytochrome P450 3A4 (Homo sapiens) (UniProt P08684). As to the kind of experiment: qHTS Assay for Activators of Cytochrome P450 3A4 (AID 885; active = well fitted curve in the direction sought with a large enough effect; an effect the other way counts as inactive or inconclusive; note: nearly all actives have a fitted effect of over 65% in size). The settings on record: recombinant CYP3A4, Luciferin-PPXE luminescence, 60 min; series mostly up to 57.1 µM. A digest of the protocol: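 CYP3A4 activity: Luciferin-PPXE O-dealkylation, 25uM substrate, 200mM KPO4, RT throughout. Read-out is luciferase luminescence; higher values reflect activation.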
Cytochrome P450 3A4 (Homo sapiens), sequence (P08684 whole entry, looked up): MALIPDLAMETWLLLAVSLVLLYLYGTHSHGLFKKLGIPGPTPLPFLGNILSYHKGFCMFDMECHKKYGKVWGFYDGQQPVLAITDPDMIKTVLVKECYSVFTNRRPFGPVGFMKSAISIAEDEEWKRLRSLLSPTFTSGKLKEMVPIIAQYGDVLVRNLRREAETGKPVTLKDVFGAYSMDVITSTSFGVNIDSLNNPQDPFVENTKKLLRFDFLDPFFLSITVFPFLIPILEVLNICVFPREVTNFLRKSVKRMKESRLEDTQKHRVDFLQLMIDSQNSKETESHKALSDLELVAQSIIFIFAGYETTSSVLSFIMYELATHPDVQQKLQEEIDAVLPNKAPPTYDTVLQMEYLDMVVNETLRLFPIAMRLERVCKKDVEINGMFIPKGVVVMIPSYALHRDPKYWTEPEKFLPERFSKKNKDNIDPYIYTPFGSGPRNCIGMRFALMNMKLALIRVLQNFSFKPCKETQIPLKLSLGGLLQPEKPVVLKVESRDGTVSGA

Test [9] addresses Cytochrome P450 2D6 (Homo sapiens) (UniProt P10635). Description: qHTS Assay for Inhibitors and Substrates of Cytochrome P450 2D6 (AID 891; active = well fitted curve in the direction sought with a large enough effect; an effect the other way counts as inactive or inconclusive; note: potency is the fitted concentration of half-maximal effect; nearly all actives have a fitted effect of over 60% in size). The settings on record: recombinant CYP2D6, luciferin-ME EGE luminescence; series mostly up to 57.1 µM. A digest of the protocol:
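Luminescent read-out of luciferin formed by 5 nM human CYP2D6 demethylating 30 uM Luciferin-ME EGE (Km level) over 60 min at room temperature after NADPH regeneration addition. Data normalized to full inhibition by 1.43 uM quinidine.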
(In general: In qHTS, concentration-response curves come from the screen itself.)

Test [10] is described as follows: qHTS Assay for Lipid Storage Modulators (AID 1519; calls by dose curve). The conditions noted are these: Drosophila S3 cells, BODIPY lipid droplet/cell ratio, laser cytometry, cells loaded with oleic acid; for activity change, negative = inhibition: at 57.5 µM (top of the series). In a few lines: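 Cells seeded at 5,000 per well were treated with compounds over a concentration series and loaded with oleic acid (400 uM, as added). Lipid droplet fluorescence (488 nm excitation, 500-530 nm channel) was read by laser-scanning cytometry and normalized to 20 uM Triacsin C.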

The nature of test [11]: Primary qHTS for small molecule stabilizers of the endoplasmic reticulum resident proteome: Secreted ER Calcium Modulated Protein (SERCaMP) assay (AID 1508630; active = well fitted curve in the direction sought with a large enough effect; an effect the other way counts as inactive or inconclusive; note: % is set by controls: 0 for no effect and ±100 for the full control effect). The settings on record: SH-SY5Y GLuc-SERCaMP (Gaussia luciferase released on ER calcium loss) secretion, thapsigargin, luminescence; series mostly up to 38.4 µM. A digest of the protocol:
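The SH-SY5Y reporter protocol was run at 3 concentrations up to 38.3 uM (primary) or 11 concentrations (follow-up): 16 h compound, 100 nM thapsigargin for 4 h, then extracellular luciferase luminescence.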

A short description of test [12]: qHTS Assay for Identification of Small Molecule Agonists for Hypoxia Response Element Signaling Pathway (AID 914; active = well fitted activation curve with a large enough effect in the signal ratio, with a control signal flat, not every such curve was filed as active; the % refers to the signal ratio; note: % of control where 0% means no effect). The settings on record: ME-180 (cervical carcinoma) HRE-bla reporter, beta-lactamase ratio, CoCl2, 17 h; activation: stronger effect = higher value. A digest of the protocol: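 Compounds in a titration series were added to ME-180 reporter cells alongside an EC50 level of CoCl2. After 17 hours, beta-lactamase activity was read as the 460nm/530nm emission ratio of CCF4, giving AC50 values.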

The target of test [13] is Cytochrome P450 2C19 (Homo sapiens) (UniProt P33261). As to the kind of experiment: qHTS Assay for Inhibitors and Substrates of Cytochrome P450 2C19 (AID 899; active = well fitted curve in the direction sought with a large enough effect; an effect the other way counts as inactive or inconclusive; note: potency is the fitted concentration of half-maximal effect; nearly all actives have a fitted effect of over 60% in size). The settings on record: recombinant CYP2C19, luciferin-H EGE luminescence; series mostly up to 57.1 µM. In a few lines: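 Luminescent read-out of luciferin formed from Luciferin-H EGE (10uM, equal to KM). Enzyme 5nM in 50mM KPO4; compound added, 10 min at 37C, then NADPH regenerating system for 60 min at 37C. Full inhibition defined by 57uM ketoconazole.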
Cytochrome P450 2C19 (Homo sapiens), sequence (P33261 whole entry, looked up): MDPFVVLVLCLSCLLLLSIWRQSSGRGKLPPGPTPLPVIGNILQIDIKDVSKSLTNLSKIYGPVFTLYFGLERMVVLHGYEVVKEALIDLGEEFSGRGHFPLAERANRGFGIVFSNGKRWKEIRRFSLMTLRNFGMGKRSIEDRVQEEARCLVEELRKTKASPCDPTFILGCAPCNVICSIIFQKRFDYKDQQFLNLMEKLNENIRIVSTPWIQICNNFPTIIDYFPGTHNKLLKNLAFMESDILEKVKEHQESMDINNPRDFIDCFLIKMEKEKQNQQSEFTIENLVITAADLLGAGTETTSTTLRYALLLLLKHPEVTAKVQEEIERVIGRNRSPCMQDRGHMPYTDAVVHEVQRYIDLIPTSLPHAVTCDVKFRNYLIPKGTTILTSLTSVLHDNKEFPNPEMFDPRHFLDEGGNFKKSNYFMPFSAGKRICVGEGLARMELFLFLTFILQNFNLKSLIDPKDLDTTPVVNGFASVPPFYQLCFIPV

Setting [14] is: measured here: cell count channel max response.
[15] abbreviates: measured here: lipid channel max response.

Lysosomal acid glucosylceramidase (Homo sapiens), sequence (P04062 whole entry, looked up): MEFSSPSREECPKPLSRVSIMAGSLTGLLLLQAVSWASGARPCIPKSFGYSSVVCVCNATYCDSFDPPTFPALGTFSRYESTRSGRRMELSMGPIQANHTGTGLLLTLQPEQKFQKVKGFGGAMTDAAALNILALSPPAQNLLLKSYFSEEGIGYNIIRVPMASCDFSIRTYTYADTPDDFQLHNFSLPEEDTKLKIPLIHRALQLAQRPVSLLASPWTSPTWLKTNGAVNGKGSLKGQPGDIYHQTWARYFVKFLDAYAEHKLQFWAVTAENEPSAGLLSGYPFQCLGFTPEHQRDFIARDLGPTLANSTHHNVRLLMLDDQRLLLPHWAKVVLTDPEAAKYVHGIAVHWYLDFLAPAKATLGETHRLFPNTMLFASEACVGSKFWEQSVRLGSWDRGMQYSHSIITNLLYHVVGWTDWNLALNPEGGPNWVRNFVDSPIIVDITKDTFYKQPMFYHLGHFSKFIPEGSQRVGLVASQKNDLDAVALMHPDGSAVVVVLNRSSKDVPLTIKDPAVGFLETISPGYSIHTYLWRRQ
Cytochrome P450 1A2 (Homo sapiens), sequence (P05177 whole entry, looked up): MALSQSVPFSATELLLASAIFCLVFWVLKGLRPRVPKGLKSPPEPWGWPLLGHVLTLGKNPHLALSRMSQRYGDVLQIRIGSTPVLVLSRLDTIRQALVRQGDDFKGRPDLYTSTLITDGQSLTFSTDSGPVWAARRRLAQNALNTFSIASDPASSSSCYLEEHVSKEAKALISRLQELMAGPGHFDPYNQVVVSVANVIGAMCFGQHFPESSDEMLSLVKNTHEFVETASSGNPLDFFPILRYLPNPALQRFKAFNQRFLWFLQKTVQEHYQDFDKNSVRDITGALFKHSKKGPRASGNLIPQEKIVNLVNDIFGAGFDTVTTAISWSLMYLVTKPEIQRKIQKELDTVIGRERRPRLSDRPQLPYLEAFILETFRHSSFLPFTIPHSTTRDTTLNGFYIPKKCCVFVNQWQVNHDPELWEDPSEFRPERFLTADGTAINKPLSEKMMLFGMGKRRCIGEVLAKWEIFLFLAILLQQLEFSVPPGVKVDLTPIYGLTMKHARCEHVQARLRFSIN
Cytochrome P450 2D6 (Homo sapiens), sequence (P10635 whole entry, looked up): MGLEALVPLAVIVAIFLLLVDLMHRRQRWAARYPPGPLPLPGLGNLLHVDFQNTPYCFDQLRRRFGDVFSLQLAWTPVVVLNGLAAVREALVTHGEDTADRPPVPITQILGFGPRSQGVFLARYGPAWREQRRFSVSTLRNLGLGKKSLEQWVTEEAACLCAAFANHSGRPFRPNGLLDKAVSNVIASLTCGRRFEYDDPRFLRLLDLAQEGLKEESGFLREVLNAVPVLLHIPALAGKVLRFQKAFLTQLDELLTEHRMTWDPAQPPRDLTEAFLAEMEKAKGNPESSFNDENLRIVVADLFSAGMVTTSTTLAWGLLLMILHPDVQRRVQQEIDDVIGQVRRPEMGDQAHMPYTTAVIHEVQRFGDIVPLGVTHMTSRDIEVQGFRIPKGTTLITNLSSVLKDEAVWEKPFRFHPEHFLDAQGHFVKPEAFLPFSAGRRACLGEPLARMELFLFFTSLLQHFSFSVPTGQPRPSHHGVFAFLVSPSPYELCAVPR

Regarding `N#Cc1ccc(CN2CCC3(CC2)CCN(C(=O)c2ccncc2)CC3)cc1`, the Potency in [1] was > 11.4 µM (inactive); in [5], > 46 µM (inactive); in test [9] it was 6.31 µM (active). The activity change, negative = inhibition was 1.51% (inactive) in test [2] and 1.92% (inactive) in test [10]. Further, the Potency entry in [3], in test [6], in test [7] and in [8] was “inactive” throughout. Besides, the activity, negative = inhibition in test [4] was -3.87% (inactive). In addition, the max response in test [10] (setting [14]) was 15.7%; in test [10] (setting [15]), 18.7%. Also, the result in test [11] was inactive.
Consider `COc1ccccc1CN1CC2(CCN(C(=O)c3ccncc3)CC2)C1`, for which the figures for the Potency in test [1], in test [5] and in [9] were > 11.4 µM (inactive), > 46 µM (inactive) and 0.794 µM (active), respectively. The activity change, negative = inhibition in [2] was -0.483% (inactive); in test [10], -2.12% (inactive). For the same compound, the Potency entry in [3], in [6], in test [7] and in [8] was “inactive” each time. Further, the activity, negative = inhibition in test [4] is -1.82% (inactive). For the same compound, the max response was -19.5% in test [10] (setting [14]) and -17.3% in [10] (setting [15]). Moreover, the result in test [11] was inactive.
Take `Cc1noc(C)c1C(=O)N1CCC2(CCN(Cc3ccncc3)CC2)CC1`: the Potency was > 11.4 µM (inactive) in [1] and > 46 µM (inactive) in test [5]. Moreover, the activity change, negative = inhibition in test [2] was 5.66% (inactive); in test [10], 4.47% (inactive). The Potency result in test [3], in test [6], in test [7] and in [8] was “inactive” each time. Besides, the activity, negative = inhibition in test [4] was -5.26% (inactive). Further, in test [12], the activation is 14.4% (inactive). In addition, the max response in test [10] (setting [14]) was found to be 0.0469%; in test [10] (setting [15]), 9.36%. The result in test [11] was inactive.
Turning to `c1ccc(C(c2ccccc2)N2CCC3(CCNCC3)CC2)cc1`, the figures for the Potency in test [1], in test [5] and in test [13] were > 11.4 µM (inactive), > 46 µM (inactive) and 3.98 µM (active), respectively. In addition, the activity change, negative = inhibition in test [2] was -10.6% (inactive); in [10], -5.07% (inactive). Besides, the Potency result in [3], in [6] and in [7] was “inactive” in each case. Further, the activity, negative = inhibition in [4] was 0.474% (inactive). The results for the max response in test [10] (setting [14]) and in test [10] (setting [15]) were 27.4% and 21.5%, respectively. Further, the result in [11] was inactive.
With `COc1ccccc1CN1CCC2(CC1)CCN(C(=O)c1c(C)noc1C)CC2`, the Potency in test [1] is > 11.4 µM (inactive); in test [5] it was > 46 µM (inactive); in test [9], 7.94 µM (active). Further, the activity change, negative = inhibition was 4.81% (inactive) in test [2] and 1.42% (inactive) in [10]. The Potency result in test [3], in [6] and in test [7] was “inactive” in each case. In addition, in [4], the activity, negative = inhibition was -4.2% (inactive). For the same compound, the max response was 11.3% in test [10] (setting [14]) and 18.8% in test [10] (setting [15]). For the same compound, the outcome in test [11] was inactive.
In the case of `CC(=O)N1CCC2(CCCN(Cc3ccccc3)C2)CC1`, the Potency in test [1] was > 11.4 µM (inactive); in test [5], > 46 µM (inactive); in test [9] it was 2.51 µM (active). Further, the activity change, negative = inhibition is -3.56% (inactive) in test [2] and 2.49% (inactive) in test [10]. The Potency entry in test [3], in test [6] and in test [7] was “inactive” throughout. Besides, in test [4], the activity, negative = inhibition was 9.01% (inactive). Besides, the results for the max response in test [10] (setting [14]) and in [10] (setting [15]) were -0.297% and 3.92%, respectively. In [11], the result was inactive.
In the case of `CC(C)CN1CCC2(CC1)CCN(C(=O)c1cccc(F)c1)CC2`, the Potency in test [1] was > 11.4 µM (inactive); in test [5], > 46 µM (inactive); in test [9], 5.01 µM (active). Moreover, the activity change, negative = inhibition in test [2] was -11.3% (inactive); in test [10], 0.839% (inactive). In addition, the Potency entry in test [3], in test [6] and in [7] was “inactive” in each case. Further, the activity, negative = inhibition in [4] was 0.382% (inactive). For the same compound, the max response in test [10] (setting [14]) worked out at 1.53%; in test [10] (setting [15]), 2.51%. For the same compound, the outcome in test [11] was inactive.
